This is a sample that favours compounds with a hit; in the whole collection about 0.69% have one here.
MRP-1 activ – activates MRP-1; H69AR cells + doxorubicin, viability rescue, CellTiter-Glo; 140,000 tested, 0.61% active; viability increase, % at 10 µM;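 active means viability gain under doxorubicin at or above a set limit, the compound median plus 3 SD, cut at about 4.7% in these data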;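 further: MRP-1 overexpressing cells given doxorubicin 25 µM after compound pretreatment; 18-22 h compound pretreatment then 72 h with doxorubicin before readout; 0% = doxorubicin-only wells and 100% = vehicle-treated cells without doxorubicin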
MRP reversal – compounds reversing MRP-mediated drug resistance; H69AR cells + 2 uM doxorubicin, CellTiter-Glo, 72 h; AID 602; differential viability (reversal), % at 10 µM; 85,000 tested, 0.04% active;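 active means viability drop by adding the cancer drug above about 55%, with treated viability meeting a 40% cutoff, limit read from the data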;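 further: viability without doxorubicin minus viability with 2 µM doxorubicin for each compound; larger differential means the compound sensitizes cells more to doxorubicin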
Phagocytosis inh – inhibitors of macrophage phagocytosis | J774A.1 macrophage IgG-bead phagocytosis, imaging | inhibition, % at 5 µM | 110,000 tested, 0.07% active | AID 1029;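 active means inhibition above the mean of the plate negative controls plus 5 SD, cut at about 13% in these data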;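 further: phagocytic index as fraction of beads internalized from green versus red external bead signal; plate controls were DMSO negative control for no effect and cytochalasin-D positive control for full effect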
Active calls of the source: *; x = no result shown; [ ] = another dose, or the depositor's remark.

SMILES	MRP-1 activ	MRP reversal	Phagocytosis inh
Cc1nnc(NC(=O)NC(C)N2C(=O)C3C4C=CC(C4)C3C2=O)s1 (centres undefined)	-0.7	x	-2.8
CC(C)(C)SCCNC(=O)/C=C/c1ccc(F)cc1	-1.4	x	-4.4
O=C(NCc1ccccc1)C(c1ccc(O)cc1)N(C(=O)Cn1nnc(-c2cccs2)n1)c1ccc2c(c1)OCCO2 (centres undefined)	5.8*	-8.3	x
CCN(C(=O)COC(=O)c1c2c(nc3ccccc13)/C(=C/c1ccccc1)CC(C)C2)C1CCS(=O)(=O)C1 (centres undefined)	-4.9	x	-0.4
COc1ccc(-c2cc(C(=O)Nc3c(C)nn(Cc4ccccc4Cl)c3C)no2)cc1OC	-2.9	-8.0	4.0
CCc1nnc(NC(=O)C(C)N2C(=O)C3C4C=CC(C4)C3C2=O)s1 (centres undefined)	8.2*	14.5	-0.5
N#Cc1c(-c2ccccc2)nc(SCC(=O)Nc2ccccc2F)[nH]c1=O	9.8*	x	-3.2
CCCc1cc(=O)[nH]c(SCC(=O)Nc2ccccc2C#N)n1	-2.7	-11.4	-3.0
COc1ccc(Cn2c(O)c(C=Nc3ccc(OC)cc3)c3ccccc3c2=O)cc1	6.4*	x	-3.3
O=C(Cc1cccs1)NC1(C(=O)NC2CCCC2)CCCCC1	3.2	x	-3.7
O=C(CN(C(=O)Cn1nnc(-c2cccs2)n1)c1ccc2c(c1)OCCO2)NC1CCCCC1	-2.1	-10.0	-0.5
Cc1cc(/N=C/C=C2\N(C)c3ccccc3C2(C)C)n(CCC#N)n1	-3.8	-55.0	-0.2
O=C(CSc1n[nH]c(-c2cc(Cl)ccc2Cl)n1)NCCN1C(=O)CSC1=O	-0.4	x	x
COc1ccc(-n2ncc3c(=O)n(CC(=O)N4c5ccccc5CC4C)cnc32)cc1 (centres undefined)	5.9*	-1.7	x
COc1ccc(/C=C2/SC(=O)N(CCNC(=O)C3CCCN3C(=O)c3cccs3)C2=O)cc1 (centres undefined)	0.9	x	2.9
N=C(N)SCc1ccccc1Cl	8.6*	x	0.3
CCN(CC)c1ccc(/C=C2\C(=O)c3ccc(C(=O)O)cc3C2=O)cc1	-1.8	x	2.0
Cc1cc(C)n(-c2ccc(C(=O)Nc3cccc(S(=O)(=O)N(C)C)c3)cc2)n1	5.8*	x	-16.0
CC(C)CCC(C)N=Cc1c(O)n(Cc2ccccc2)c(=O)c2ccccc12 (centres undefined)	-0.5	-4.5	-0.3
CC12COC3(C(N)=O)CC1CCC32C (centres undefined)	0.1	x	-6.4
Cc1cccc(NC(=O)CSc2nc3[nH]ncc3c(=O)[nH]2)c1C	-2.1	x	x
N=C(N)SCc1cn2ccccc2n1	4.9*	x	-8.9
C=CCn1c(=NC(=O)c2ccccc2[N+](=O)[O-])sc2cc(S(C)(=O)=O)ccc21	-2.4	x	-7.2
O=C1CC(c2ccccc2)c2cc(O)ccc2O1 (centres undefined)	5.1*	x	x
CCCCOc1ccc(CSc2ncn[nH]2)cc1	9.8*	13.3	-0.1
SMILES	MRP-1 activ	MRP reversal	Phagocytosis inh
CC(C)Oc1ccc(-c2nn(-c3ccccc3)cc2/C=c2\sc3ncnn3c2=O)cc1	5.8*	-7.1	0.4
O=C(Cc1ccccc1)NCC(=O)OCC(=O)c1ccc(Cl)c([N+](=O)[O-])c1	-1.7	x	-6.2
COC(=O)c1ccc(NC(c2ccc(Cl)cc2)P(=O)(OC)OC)cc1 (centres undefined)	1.9	x	-3.9
COc1ccc(-c2cc(-c3ccc(Br)cc3)nc3ncnn23)cc1OC	-1.1	0.4	x
CC1CCN(Cc2nc3c(c(=O)n(C)c(=O)n3C)n2CCN2CCOCC2)CC1	x	15.7	x
N#Cc1ccc(N2C(=O)[C@@H]3C(C(=O)c4ccc5ccccc5n4)=NN[C@@H]3C2=O)cc1	9.3*	x	3.3
CCC(Sc1nccn1C)C(=O)Nc1nnc(C)s1 (centres undefined)	7.3*	1.3	-0.2
CCOC(=O)c1cnc2c(OC)cccc2c1Nc1ccc2c(c1)OCCO2	-1.9	x	-7.4

Source: PubChem
